Bioassay records: PubChem BioAssay, University of Kansas High Throughput Screening Laboratory
Sampled rows, rich in hits. Any-hit rate of the full collection: about 3.6%.
Pf apPOL block = Pf-apPOL inhibitors, biochemical, fluorescence. inhibition, % at 10 µM. AID 1794808, 2022. Plasmodium falciparum apicoplast DNA polymerase (apPOL). Recombinant Pf-apPOL, molecular beacon fluorescence, 1.5 h. hit rate 0.25% among 210,000
mHTT CaM bind = mutant huntingtin-calmodulin interaction inhibitors – biochemical, AlphaScreen, primary screen; hit rate 3.6% among 190,000; P42858; AlphaScreen His-mHTT/GST-CaM binding, luminescence; AID 1671202, 2021; inhibition, % at 15 µM;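 also: 0% = both proteins with DMSO and 100% = one protein alone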
* hit, by the source's call; ! = not confirmed by another sample. Rule as the data show it: active = inhibition above about 50%; inactive = the rest.

For CSc1ccccc1NC(=O)CCCn1nc([N+](=O)[O-])c(Br)c1C the results were Pf apPOL block 0 and mHTT CaM bind 0.
`O=C(c1ccco1)N1CCC(n2c(-c3cccs3)nc3cccnc32)C1` (centres undefined) gave Pf apPOL block 4 and mHTT CaM bind 6.
For CCCCC1=NN(C(=O)c2ccccc2Cl)C(O)(C(F)(F)F)C1 (centres undefined) the results were Pf apPOL block 3 and mHTT CaM bind -10.
Screening Cc1onc(-c2ccccc2)c1C(=O)Nc1ccn(Cc2ccc(F)cc2)n1 returned Pf apPOL block 2 and mHTT CaM bind -4.
For COc1ccc(NC(=O)c2cc(OC)c(OC)c(OC)c2)c([N+](=O)[O-])c1 the results were Pf apPOL block 1 and mHTT CaM bind -4.
`COc1ccc(C2=NC3(CCN(C(C)=O)CC3)NC(c3cc(Cl)ccc3O)C2)cc1` (centres undefined) gave Pf apPOL block -4 and mHTT CaM bind 99*.
`COc1ccc(OC)c(C2CC(c3ccc(C)cc3)Nc3nnnn32)c1` (centres undefined) gave Pf apPOL block 0 and mHTT CaM bind 6.
COc1ccccc1N(CC(=O)NCc1ccco1)S(C)(=O)=O was read as Pf apPOL block -9 and mHTT CaM bind 4.
Screening CC(=O)N1CCc2cn(CC(C)C)c3cccc(c23)C1 returned Pf apPOL block -2 and mHTT CaM bind 44.
`O=C(COc1ccc(Cl)cc1)Nc1cccc(-c2nc3ncccc3o2)c1` gave Pf apPOL block -7 and mHTT CaM bind 50*!.
Screening Cn1cnc2cc(NCc3nc4ccccc4n3Cc3ccccc3)ccc21 returned Pf apPOL block -2 and mHTT CaM bind 88*!.
For O=[N+]([O-])c1cccc(/C=C/c2nc(C=Nc3ccc(O)cc3)c(O)o2)c1 the results were Pf apPOL block 5 and mHTT CaM bind 50*.
`OC(COCCC12CC3CC(CC(C3)C1)C2)CN1CCN(c2ccccn2)CC1` (centres undefined) gave Pf apPOL block 2 and mHTT CaM bind 37.
For O=C1C2CC=CCC2C(=O)N1c1ccc(OC(F)(F)F)cc1 (centres undefined) the results were Pf apPOL block 0 and mHTT CaM bind -6.
Screening O=C(c1cccs1)N1CCCC(c2ccnc(-c3ccccc3)n2)C1 (centres undefined) returned Pf apPOL block -6 and mHTT CaM bind 95*.
For O=[N+]([O-])c1cc(CN2CCCCC2)c2cccnc2c1O the results were Pf apPOL block 0 and mHTT CaM bind 100*.
Screening O=S(=O)(Nc1ccc(Br)cc1)N1CCCC1 returned mHTT CaM bind -9.
O=S(=O)(c1ccc(-c2csc(=Nc3ccccc3)n2CCO)cc1)N1CCCCC1 was read as Pf apPOL block 6 and mHTT CaM bind 45.
For Cc1ccc(C(=O)N2CCc3nc4cc(-c5ccccc5Cl)[nH]n4c(=O)c3C2)cn1 the results were Pf apPOL block -3 and mHTT CaM bind 1.
CCc1nc(C2CCN(C(=O)c3ccc4ncccc4c3)CC2)n[nH]1 was read as Pf apPOL block -2 and mHTT CaM bind -9.
`Cc1[nH]nc2c1C(c1ccccc1)C(C#N)=C(N)O2` (centres undefined) gave Pf apPOL block 0.
Screening O=C(Nc1cccc(Cl)c1)c1cc([N+](=O)[O-])ccc1NCCO returned Pf apPOL block 1 and mHTT CaM bind 94*.
Screening COc1ccc(-n2c(NN)nc3sc4c(c3c2=O)CCCC4)cc1 returned Pf apPOL block -5 and mHTT CaM bind 61*.
Nc1ccc(S(=O)(=O)NCCO)cc1 was read as Pf apPOL block 5 and mHTT CaM bind -2.
For CCCc1cc2c(=O)c(-c3ccc4c(c3)OCCO4)c(C)oc2cc1O the results were Pf apPOL block 2 and mHTT CaM bind 8.
For N#CC1=C(N)Oc2c([nH]c(=O)[nH]c2=O)C1c1ccc([N+](=O)[O-])cc1 (centres undefined) the results were Pf apPOL block -2 and mHTT CaM bind -4.
For COc1cc(C(CCN2CCCC2)c2c(OC)cc(OC)c3c(C)cc(=O)oc23)cc(OC)c1OC (centres undefined) the results were Pf apPOL block -13 and mHTT CaM bind 10.
Screening Clc1cc(Br)ccc1OCCN1CCCC1 returned Pf apPOL block -10 and mHTT CaM bind 3.
Screening CC(=O)Nc1ccc(SCCCC(=O)N2CCC(C(N)=O)CC2)nn1 returned Pf apPOL block -2 and mHTT CaM bind -10.
`O=C(Nc1ccccc1NC(=O)C(Cl)Cl)C(Cl)Cl` gave Pf apPOL block -5 and mHTT CaM bind -2.
For CCOc1ccc2sc(C=NCc3ccc(F)cc3)c(O)c2c1 the results were Pf apPOL block 2 and mHTT CaM bind 45.
